This is a sample that favours compounds with a hit; in the whole collection about 1.6% have one here.
DYRK1A inh: Dyrk1A (rat) kinase inhibition | inhibition, % at 12.5 µM | AID 504441 | Q63470 | ADP-Glo luminescence, NFATc1 peptide | hit rate 0.43% among 310,000; in the data active = inhibition above about 50%;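 also: plate controls were vehicle with enzyme for no effect and no enzyme for full effect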
dFosB act-1: mouse delta FosB homodimer activation; purified delta FosB, TAMRA-CDK5 oligo fluorescence polarization; percent of positive-control signal above neutral wells; activation, % at 25 µM; hit rate 0.99% among 340,000;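 active = mean activation above about 17%, with every replicate also reaching it, limit read from the data, passing the limit was not always enough; inconclusive = only one of the two conditions met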
B2AR ag: agonists of human beta-2 adrenergic receptor inducing internalization. Am2.2-beta2AR cells, FAP receptor internalization, flow cytometry. response, % (no concentration beside the values). hit rate 0.43% among 340,000;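 active = response above a set limit, near 3 SD of response in nonfluorescent compounds, cut at about 42% in these data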
Target sequence (P07550 whole entry, looked up): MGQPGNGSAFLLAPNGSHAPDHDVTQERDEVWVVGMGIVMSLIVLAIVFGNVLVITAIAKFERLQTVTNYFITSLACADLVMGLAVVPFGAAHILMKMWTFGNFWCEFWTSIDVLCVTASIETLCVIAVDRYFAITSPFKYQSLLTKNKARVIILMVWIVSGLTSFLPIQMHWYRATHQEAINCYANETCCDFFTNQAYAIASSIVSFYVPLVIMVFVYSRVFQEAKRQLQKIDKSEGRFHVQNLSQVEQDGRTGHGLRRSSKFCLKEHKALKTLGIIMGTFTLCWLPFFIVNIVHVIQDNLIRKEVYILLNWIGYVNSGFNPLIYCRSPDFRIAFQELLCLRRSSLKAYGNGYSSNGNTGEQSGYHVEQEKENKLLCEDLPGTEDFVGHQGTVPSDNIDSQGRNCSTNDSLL
A1 inh: inhibitors of the anti-apoptotic protein A1, read as caspase activation; MEF A1-2A-BIM cells, Caspase-Glo 3/7 luminescence, 3 h; percent of clofoctol response, vehicle zero; caspase activation, % (no concentration beside the values); hit rate 0.066% among 330,000; AID 2462;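 active = over half of replicate activation scores above 10%, or exactly half above 10 with the replicate mean above 10; inconclusive = replicate mean below 10 yet half the replicates above 10; inactive = over half of replicates below 10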
dFosB act-2: activators of mouse delta FosB homodimer DNA binding. shares compounds with dFosB act-1. purified delta FosB, TAMRA-CDK5 oligo fluorescence polarization; normalised: neutral wells 0, positive control 100. activation, % at 24.9 µM. 2,400 tested, under 10 active;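 active = highest replicate activation at or above 34% and every replicate reaching that threshold; inconclusive = meets only one of the two criteria; inactive = meets neither criterion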;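 also: higher polarization means more probe DNA bound by delta FosB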
Starred values were filed as active, the others as inactive; ? = inconclusive; . = not tested or not shown.

SMILES	DYRK1A inh	dFosB act-1	B2AR ag	A1 inh	dFosB act-2
COc1ccc(Cl)cc1NC(=O)CCc1nc(-c2ccccc2F)no1	-5	-7	27	1	.
COc1ccc(-c2cc(=O)oc3cc(OCC(=O)Nc4ccc(CCO)cc4)ccc23)cc1	-6	22*	3	1	1
Cc1nnc2ccc(-c3cccc(NC(=O)c4ccc(Cl)nc4)c3)nn12	12	-22	4	0	.
CCC(Oc1ccccc1OC)C(=O)Nc1ccc2c(c1)OCO2 (stereo not drawn)	4	-6	-13	0	.
O=c1c(/C=N\NS(=O)(=O)c2ccccc2)coc2ccc(Cl)cc12	18	-7	2	-1	.
COc1ccc2sc(-c3ccc(SC)cc3)c(-c3ccc(O)cc3)c2c1	9	-2	53*	1	.
CC1(C)CC(=O)c2sc(NC(=O)C3CC3)nc2C1	4	-4	-24	1	.
CCc1sc(/C=C(/C#N)C(N)=S)cc1[N+](=O)[O-]	0	-14	7	.	.
COc1ccc(-c2nnn(CC(=O)NCc3ccccc3)n2)cc1OC	-1	11	2	0	.
CC(=O)c1cccc(NC(=O)Cc2coc3cc4c(cc23)CCC4)c1	-2	41*	-6	1	3
C[C@H](NC(CCc1ccccc1)C(=O)O)C(=O)N1CCC[C@H]1C(=O)O (stereo partly drawn)	.	.	.	1	.
COc1ccccc1NC(=O)NNC(=O)COc1ccc2ccccc2c1	3	21*	5	-1	2
COc1ccccc1CNC(=O)CS(=O)(=O)c1ccc(C)cc1	0	-1	3	1	.
N#Cc1cc(Oc2ccc3ccccc3c2)c(-n2nnc3ccccc32)cc1C#N	-5	4	48*	1	.
COc1ccc(CNC(=O)Cn2nc(-c3ccc4c(c3)OCCO4)ccc2=O)cc1	14	-1	0	1	.
C(=N\n1cnnc1)/c1cn(Cc2ccccc2)c2ccccc12	-4	-5	-10	0	.
O=c1[nH]cnc2c1sc1nc(C(F)F)cc(-c3ccccc3)c12	.	32*	17	-1	4
CCCOC(=O)c1cccc(NC(=O)COc2ccc([N+](=O)[O-])cc2)c1	-7	19*	0	2	3
CN1CCN(Cc2c(O)ccc3cc(-c4ccccn4)c(=O)oc23)CC1	6	0	69*	0	.
Cc1cccc(-n2nnnc2SCC(=O)c2cc(C)n(Cc3ccco3)c2C)c1	-2	21*	-2	-1	1
CCN1/C(=C/c2ccc3cc(C)ccc3[n+]2CC)Sc2cc(C)ccc21	3	-37	.	.	.
O=C(CSc1ccccc1Cl)N1CCOCC1	3	-1	-19	0	.
CCC(C)n1c(=O)c(C(=O)Nc2ccccc2S(N)(=O)=O)c(O)c2ccccc21 (stereo not drawn)	-6	74*	-47	1	2
COc1ccc(C2c3ccc4ccccc4c3Oc3ncn(Cc4ccco4)c(=N)c32)cc1OC (stereo not drawn)	1	53*	19	-1	5
O=S(=O)(c1ccc(F)cc1)N1CCN(c2ccc(-c3ccccc3)nn2)CC1	-5	5	0	-1	.
SMILES	DYRK1A inh	dFosB act-1	B2AR ag	A1 inh	dFosB act-2
COc1ccc(N(CC(=O)NC2CCCCCC2)S(=O)(=O)c2ccc(C)cc2)cc1OC	4	27*	9	0	-1
Cc1ccc(NC(=O)c2nnn(CC(=O)Nc3ccc4c(c3)OCO4)c2N)cc1C	0	46*	7	1	-1
COc1ccc(/C=C/c2nc(N)nc(-c3ccccc3O)n2)cc1OC	-3	10	21	0	.
CCCCn1c(N)c(N(CC(C)C)C(=O)c2cccc(S(=O)(=O)N(CC)c3ccccc3)c2)c(=O)[nH]c1=O	-4	-7	-7	.	.
O=C(Nc1ccc(NC(=O)c2sc3ccccc3c2Cl)cc1Cl)c1ccco1	-1	41*	-10	0	3
N#CC1CC(c2ccccc2)Nc2cc(Cl)ccc2N1 (stereo not drawn)	31	-5	-2	-1	.
CC1CCN(C(=O)c2ccc(NS(=O)(=O)c3ccc4[nH]c(=O)[nH]c4c3)cc2)CC1	13	-3	-12	0	.
CC(=O)Nc1ccc(N2C(=O)c3ccc(C(=O)Nc4nnc(SCc5ccc(F)cc5)s4)cc3C2=O)cc1	-2	56*	-7	0	2

Screens (PubChem)
